Screens as filed in PubChem.
CYP2C19 inhib = blocks human cytochrome P450 2C19; CYP2C19 Supersomes, luciferin-H EGE luminescence, 30 min; inhibition, % at 5 µM; 96,000 compounds, 21% hits;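 active means CYP2C19 inhibition above a set limit at 5 µM in the primary screen, cut at about 50% in these data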;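 further: plate controls were negative control wells for no effect and 2.5 mM tranylcypromine positive control for full effect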
Target sequence (P33261 whole entry, looked up): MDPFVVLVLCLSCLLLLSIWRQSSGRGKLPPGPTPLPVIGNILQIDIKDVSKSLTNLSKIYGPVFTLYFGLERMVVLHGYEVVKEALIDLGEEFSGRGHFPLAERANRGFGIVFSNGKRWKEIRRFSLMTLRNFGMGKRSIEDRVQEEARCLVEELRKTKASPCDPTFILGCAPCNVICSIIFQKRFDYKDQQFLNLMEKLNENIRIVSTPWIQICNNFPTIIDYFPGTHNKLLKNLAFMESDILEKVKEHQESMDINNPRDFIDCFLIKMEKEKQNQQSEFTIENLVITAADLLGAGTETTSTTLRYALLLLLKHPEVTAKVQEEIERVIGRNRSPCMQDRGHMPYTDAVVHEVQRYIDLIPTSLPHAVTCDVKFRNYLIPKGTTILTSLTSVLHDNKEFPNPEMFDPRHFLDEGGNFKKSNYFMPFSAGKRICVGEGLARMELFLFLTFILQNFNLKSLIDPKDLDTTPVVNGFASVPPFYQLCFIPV
CYP2C19 act = cytochrome P450 2C19 (human) activation; recombinant CYP2C19, luciferin-H EGE luminescence; active compounds read high; 0 = fully inhibited enzyme, 1 = untreated enzyme; AID 1025; P33261; activation factor at 5 µM; 96,000 tested, under 10 active;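 active means activation factor of at least 2 at 5 µM in the primary screen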;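 further: 0 = wells with 2.5 mM tranylcypromine and 1 = vehicle-only wells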
CYP2C9 activ = increases human cytochrome P450 2C9 activity; P11712; recombinant CYP2C9, luciferin-H conversion, luminescence; active compounds read high; factor 1 = untreated enzyme, 0 = blocked; activation factor at 5 µM; 96,000 compounds, 1.4% hits;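 active means activation factor of 2 or more for CYP2C9 at a 5 µM dose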;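 further: 0 = sulfaphenazole-blocked wells and 1 = vehicle-only wells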
CYP2C9 inh = blocks human cytochrome P450 2C9; P11712; CYP2C9 Supersomes, luciferin-H conversion, luminescence; inhibition, % at 5 µM; 96,000 compounds, 20% hits; AID 777;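 active means blocking of liver enzyme CYP2C9 beyond about 50% at 5 µM, limit read from the data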
* marks the source's active call; other numbers are inactive results. Only a sample is shown.

SMILES	CYP2C19 inhib	CYP2C19 act	CYP2C9 activ	CYP2C9 inh
COc1cccc(OC)c1C(=O)N1CCN(c2c(Cc3ccccc3)c(C)nc3ncnn23)CC1	1.8	1	0.6	38.8
Cn1nnc(NC(=O)CSc2nnnn2-c2ccc(F)cc2)n1	6.2	0.9	0.9	14.2
COc1ccc(C(=O)Nc2cc(C)on2)cc1	5.1	0.9	0.9	8.1
CCOC(=O)C1CCN(Cc2cnc(Oc3ccc(N)cc3)s2)CC1	44.9	0.6	0.4	62.5*
CCC(C)(C)n1nnnc1C(c1ccncc1)N1CCN(c2cccc(OC)c2)CC1 (stereo not given)	84.1*	0.2	0.1	91.5*
O=C(OCCOc1ccc(Br)cc1)c1cnccn1	61.6*	0.4	1.1	-6.0
COc1ccc(-c2csc(/C(C#N)=C(\O)CSc3nccn3C)n2)cc1OC	19.0	0.8	0.3	68.7*
CCn1c(CNc2ccc(F)cc2)nnc1SCC(=O)OC1CCCCC1	31.8	0.7	0.5	51.0*
O=C(Cn1cnc2c(cnn2-c2ccccc2)c1=O)c1ccc(Cl)cc1	-12.1	1.1	0.9	6.4
CCO/C(C)=N/n1c2nc3ccccc3nc2c2c(=O)n(Cc3ccccc3Cl)c(C)nc21	23.4	0.8	0.5	53.1*
CCOC(=O)N1CCN(C(=O)CNC(=O)c2nn(-c3ccc(OC)cc3)c(=O)c3ccccc23)CC1	-2.2	1	0.9	14.4
Cc1cc2oc(=O)cc(CN3CCCCC3C)c2c(C)c1Cl (stereo not given)	55.6*	0.4	0.9	11.0
O=C1CCCC2=C1C(c1ccncc1)c1c(nc(SCc3ccccc3)[nH]c1=O)N2 (stereo not given)	87.2*	0.1	0.1	90.4*
CS(=O)(=O)N1CCN(c2ccc(NC(=O)c3ccc(Br)o3)cc2)CC1	3.5	1	0.9	6.4
CN(C)c1ccc(C2N(C(=O)N3CCOCC3)CCN2S(=O)(=O)c2ccccc2)cc1 (stereo not given)	9.7	0.9	0.9	5.2
CCOC(=O)c1c(-c2ccc(C)cc2)csc1NC(=O)C1CC=CCC1C(=O)O (stereo not given)	-10.9	1.1	1.1	-10.5
CCN(CC)C(=O)CSc1nc2sc3c(c2c(=O)n1-c1ccc(C)cc1)CC(C)(C)SC3	51.7*	0.5	0	95.8*
N#CCCN1CCN(S(=O)(=O)c2ccc(S(=O)(=O)NCc3ccccc3)cc2)CC1	14.2	0.9	0.9	6.7
CCOC(=O)Cn1nc(-c2ccc(C)cc2)ccc1=O	49.0	0.5	0.5	51.6*
O=C(COC(=O)c1ccco1)Nc1nc2ccccc2s1	33.0	0.7	0.7	34.8
CC(C)OC(=O)CSc1nnc(-c2cccnc2)n1N	-6.1	1.1	1.1	-8.2
CCc1ccc(N(CC(=O)NC)S(C)(=O)=O)cc1	14.2	0.9	1	-1.9
COc1cc(NC(=O)c2ccco2)c(OC)cc1NC(=O)CCC(=O)Nc1cc(C)cc(C)c1	35.6	0.6	0.3	66.1*
CN1CCN(CCC(=O)Nc2ccc(OCc3ccccc3)cc2)CC1	-19.3	1.2	1.1	-14.7
CCCN(N=Nc1cccc([N+](=O)[O-])c1)c1cccc([N+](=O)[O-])c1	11.4	0.9	0.3	73.5*
SMILES	CYP2C19 inhib	CYP2C19 act	CYP2C9 activ	CYP2C9 inh
N#Cc1cc(-c2ccccc2)cnc1Sc1ccccc1	28.1	0.7	0.2	78.2*
CCOc1ccc(-c2noc(=O)[nH]2)cc1	-0.3	1	0.7	25.4
COc1ccc(-c2ccc(-c3noc(C4CCCCC4)n3)c(OC)n2)cc1	11.5	0.9	0.8	23.8
CCCC(O)(CCC)C(=O)NN1CCCCC1	7.2	0.9	0.6	41.1
COc1cc(S(=O)(=O)N2CCN(Cc3ccc4c(c3)OCO4)CC2)c(C)cc1C	32.1	0.7	1	-2.2
Cc1ccc(-c2c(C#N)c(N)nc3c2CCCC3)s1	21.1	0.8	1.3	-25.4
CCN1CCN(C(=O)Nc2ccc(Cc3ccc(NC(=O)N4CCN(CC)CC4)cc3)cc2)CC1	-7.0	1.1	1	-4.9
COCCCNC(=O)c1ccc(C(=O)NCCCOC)cc1	-2.2	1	1	-0.4
CCOc1ccc(C2c3c(oc4ccccc4c3=O)C(=O)N2CCCN2CCOCC2)cc1OCC (stereo not given)	11.5	0.9	1	4.8
CCOC(=O)c1cnc2c(OC)cccc2c1N1CCN(c2ccccc2OC)CC1	7.3	0.9	0.5	46.2
Cc1ccc(OCC(=O)Nc2cccc(O)c2)cc1C	17.1	0.8	1.4	-43.4
COC(=O)c1c(N2C(=O)CCC2=O)sc2c1CCCC2	-1.8	1	1	-3.9
COc1cccc(N=C2SC(C(=O)Nc3ccccc3F)CC(=O)N2C)c1 (stereo not given)	35.7	0.6	0.4	61.6*
CCN(CC)S(=O)(=O)c1ccc(-n2cnnn2)c(C)c1	35.7	0.6	1	4.1
Cc1c(C(=O)Nc2ccncc2)sc2nc(-c3ccccc3)cn12	47.0	0.5	0.2	79.2*
Cc1ccc(Sc2ncnc3onc(C)c23)cc1	67.4*	0.3	0.8	22.7
Cc1nc2ccc(F)cc2cc1C(=O)NC(C)C	11.7	0.9	1	-3.1
Cc1nnsc1NC(=O)OCCCl	-3.4	1	1	0.0
CCN(CC)C(=O)CSc1nc2ncc(Cl)cc2[nH]1	52.3*	0.5	0.6	41.8
CCc1cc2c(NCc3ccco3)ncnc2s1	50.0*	0.5	0.6	41.0
O=C(O)c1cc(NCc2cccs2)ccc1N1CCOCC1	-1.7	1	1	-1.2
COc1ccc(OCC(=O)Nc2ccccc2O)cc1	98.7*	0	0.1	94.8*
CCC(C)(CC(=O)N(C)CCC#N)c1ccccc1 (stereo not given)	44.8	0.6	0.8	17.7
COc1cc(CNC2CCCC2)cc(Cl)c1OCc1ccccc1F	95.7*	0	0.9	5.9
Cc1ccc(S(=O)(=O)NC(=O)c2cccn2C)cc1	-13.0	1.1	0.9	6.4
SMILES	CYP2C19 inhib	CYP2C19 act	CYP2C9 activ	CYP2C9 inh
CCn1nnnc1SCC(=O)Nc1cc(OC)cc(OC)c1	2.7	1	1	4.5
CC(C)OC(=O)CSc1nc2ncc(Cl)cc2[nH]1	47.6	0.5	0.8	25.0
CC(=O)Nc1cccc(NS(=O)(=O)Cc2ccc(Cl)cc2)c1	96.5*	0	1.3	-25.6
CC(C)NC(=O)c1cnc(N2CCN(c3ccccn3)CC2)c2ccccc12	20.4	0.8	0.6	35.3
Cc1sc2ncn3cnnc3c2c1C	-6.0	1.1	1	-2.8
O=C(COc1nc2ccccc2nc1N1CCOCC1)N1CCc2ccccc21	-19.1	1.2	1	3.0
CC1=C(C(=O)OC(C)C)C(c2cccc(F)c2)N2C(=O)C(C)SC2=N1 (stereo not given)	81.4*	0.2	0.3	69.6*
COc1ccc(O)c(-c2[nH]ncc2C(=O)c2ccccc2)c1	81.2*	0.2	0.4	63.7*
